HT1080-NT tox – qHTS for induction of synthetic lethality in tumor cells producing 2HG: qHTS for the HT-1080-NT fibrosarcoma cell line | HT-1080-NT fibrosarcoma viability, CellTiter-Glo ATP luminescence, 48 h | Potency, µM (highest dose often 46.1 µM), for the others: at the highest dose activity, negative = less viability, hits mostly cytotoxic | hit rate 1.6% among 360,000 | AID 686970, 2013;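 note: NT is the 2HG producing partner of a matched IDH1 knockdown line; 0% = DMSO-treated cells and -100% = media-only wells without cells; nearly all actives have a fitted effect of over 55% in size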
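Viability by CellTiter-Glo luminescence after 48 h compound exposure at 37C of HT-1080-NT cells (750/well, RPMI, 5% FBS). % activity scaled between DMSO wells and medium-only wells, then curve-fitted and categorized by curve class.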
KB-V1 MDR tox – qHTS assay for MDR1-selective chemotherapeutics: Primary screen using the drug-selected MDR subline cells KB-V1 | KB-V1 MDR cells viability, CellTiter-Glo, 72 h | Potency, µM (titrated, usually from 46.1 µM), most hits filed as cytotoxic | hit rate 3.4% among 400,000; note: % is set by controls: 0 for no effect and ±100 for the full control effect; nearly all actives have a fitted effect of over 60% in size
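KB-V1 MDR subline cells in DMEM (phenol-red free, 10% FBS) exposed to compounds in qHTS concentration series for 72 h at 37 degrees C. Viability read by CellTiter-Glo luminescence; concentration-effect curves fitted after normalization and correction.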
MCF10A rerep – A quantitative high throughput screen for small molecules that induce DNA re-replication in MCF 10a normal breast cells; MCF 10A DNA re-replication, Hoechst nuclear intensity, 48 h; Potency, µM (top dose mostly 46.1 µM), for inactives: at the top dose activity, positive = re-replication, actives largely listed as activators; hit rate 2.9% among 350,000; AID 624296, 2012; note: % of control where 0% means no effect; nearly all actives have a fitted effect of over 50% in size
KB-3-1 cytotox – qHTS assay for MDR1-selective chemotherapeutics: Primary screen using the parental adenocarcinoma cell KB-3-1; KB-3-1 viability, CellTiter-Glo ATP luminescence, 72 h; Potency, µM (doses to about 46.1 µM), hits mostly cytotoxic; hit rate 1.4% among 400,000; note: % is set by controls: 0 for no effect and ±100 for the full control effect; nearly all actives have a fitted effect of over 60% in size
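Cytotoxicity in the drug-sensitive parental line KB-3-1 was scored as loss of CellTiter-Glo luminescence following 72 h incubation with compound. Values come from curve fitting of normalized concentration-response data.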
HT1080 IDH1KD tx – qHTS for induction of synthetic lethality in tumor cells producing 2HG: qHTS for the HT-1080-IDH1KD cell line; hit rate 2% among 360,000; HT-1080 IDH1 knockdown viability, ATP luminescence, 48 h; Potency, µM (series often up to 46.1 µM), for the others: top-dose activity, negative = toxicity, hits mostly cytotoxic;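 note: 0% = DMSO wells and -100% = cell-free medium wells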
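Assay cells: HT-1080 with IDH1 knockdown, 750 per well, RPMI/5% FBS. Exposure: 48 h at 37 °C following 2 h pre-incubation. Read: CellTiter-Glo luminescence; fitted concentration-response, curve class assigned.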
SW480 rereplic – A quantitative high throughput screen for small molecules that induce DNA re-replication in SW480 colon adenocarcinoma cells; SW480 DNA re-replication, Hoechst DNA content imaging, 48 h; Potency, µM (doses to about 46.1 µM), for inactives: at the highest dose re-replication activation, actives largely listed as activators; hit rate 1.8% among 340,000; note: % of control where 0% means no effect; nearly all actives have a fitted effect of over 55% in size
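SW480 cells exposed to compounds for 48 hr at 37 C, 5% CO2, then Hoechst-stained 40 min. Nuclear DNA content imaged by fluorescence scanning (405 nm excitation, 500-530 nm emission); re-replication scored as increased high-intensity nuclei.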
Active calls of the source: *; i = inactive; u = inconclusive; x = not tested or not shown; [ ] = another dose, or the depositor's remark. An excerpt weighted towards active compounds, which were near 7.9% of everything screened. Calls come from the whole dose curve; as a rule, active = well fitted curve in the direction sought with a large enough effect; inconclusive = small, poorly fitted or top-dose-only effect, or another doubt; inactive = no such curve, though single readings can be large; an effect the other way counts as inactive or inconclusive. Potency is the fitted concentration of half-maximal effect.

SMILES	HT1080-NT tox	KB-V1 MDR tox	MCF10A rerep	KB-3-1 cytotox	HT1080 IDH1KD tx	SW480 rereplic
O=C(O)CCCC(=O)N1CCN(c2nc(-c3ccccc3Cl)c3cc(Br)ccc3n2)CC1	-16%	i	u	i	u	-13%
Cc1[nH]n(C)c(=O)c1C(=O)c1c(-c2ccccc2Cl)noc1C	-29%	i	26µM*	i	-27%	u
c1ccc(-c2nc3ccccn3c2NC2CCCC2)nc1	u	i	23%	i	u	19%
COc1cccc(C2=CC(c3cc(Br)ccc3F)n3nnnc3N2)c1 (stereo not given)	x	i	x	13µM*	x	x
O=C(Nc1ccccc1)C1=C[C@H](c2ccccc2)C[C@H](OCc2ccc(CO)cc2)O1	1%	i	13%	i	4%	6%[9.22 µM]
COC(=O)[C@H]1C[C@H](OC(=O)NC2CCCC2)[C@@]2(O)CN(S(=O)(=O)c3ccc(C)cc3)CC2[C@H]1C(=O)OC (stereo not given in full)	11%	i	x	i	1%	x
Nc1c(C(=O)c2ccccc2)sc2nsc(SCCN3CCOCC3)c12	-20%	u	13µM*	i	u	u
CC(Nc1nc(-c2ccc(F)cc2)cs1)c1nc2cc(Cl)c(N3CCCCC3)cc2n1CCOCCO (stereo not given)	u	i	-3%	u	u	-3%
CCCCCCCNC1=CC(=O)CC(c2ccccc2)C1 (stereo not given)	u	u	18µM*	7.3µM*	16µM*	u
N=c1c(C(=O)NC2CCCCC2)cc2c(=O)n3ccccc3nc2n1Cc1cccnc1	0%	i	u	i	-1%	15µM*
COC(=O)c1ccccc1NC(=O)c1nc(-c2ccc(C)cc2)n2c1CCCCC2	x	15µM*	x	u	x	x
Cc1c(C(=O)Nc2ccccc2Cl)sc2ncnc(N(C)C3CCCCC3)c12	x	i	x	i	x	x
CN1CCN(C(c2ccccn2)c2cc(Cl)c3cccnc3c2O)CC1 (stereo not given)	-24%	i	15%	i	u	u
NC(=O)c1ccccc1NC(=O)CSc1nc2c(c(=O)[nH]1)CCCC2	12µM*	i	2%	i	16µM*	-31%
COc1ccc(NC(=O)C2Cc3c(-c4cccc(C(C)=O)c4)ccnc3O2)cn1 (stereo not given)	u	i	x	2.1µM*	3.3µM*	x
CCn1c2ccccc2c2cc(NC(=O)c3cccc([N+](=O)[O-])c3C)ccc21	23µM*	u	18µM*	u	13µM*	10µM*
N#C/C(=C\c1cccs1)C(=O)c1ccccc1Cl	u	i	5.8µM*	i	u	u
COc1ccc(CNC(=O)c2ccc3ccccc3n2)cc1OC	u	7.3µM*	8%	u	-10%	-10%
O=C(CNC(=O)c1ccccc1F)OCc1cc(=O)n2ccsc2n1	x	i	x	i	x	x
COc1ccc(-n2ncc3c(NCc4ccco4)ncnc32)cc1	-6%	21µM*	5%	i	7%	-4%
C=C1C(=O)OC2C=C(CO)CCC=C(CO)CC(OC(=O)C(C)C)C12 (stereo not given)	-1%	i	10µM*	u	13µM*	u
Cc1ccc(C)c(OCC(=O)NC2CCCCCC2)c1	-12%	13µM*	u	i	-24%	0%
Cc1cc(NC(=O)CSCC(=O)OCC(=O)c2ccc(Br)cc2)no1	2%	i	x	i	-2%	x
COc1cc(/C=N/NC(=S)Nc2cccc(Cl)c2C)ccc1OCC(=O)N1CC(C)OC(C)C1 (stereo not given)	-1%	4.6µM*	2%	i	-16%	3%

Screens as filed in PubChem.
